Compounds with a hit are over-represented: about 7.6% of the library has one in this group of screens.
KB-V1 cytotox: kills drug-selected multidrug resistant KB-V1 cells | KB-V1 MDR cells viability, CellTiter-Glo, 72 h | Potency, µM (top dose mostly 46.1 µM), actives largely listed as cytotoxic | actives 3.4% (n = 400,000); further: potency means the concentration at half of the fitted maximal effect; on the % scale 0 is the no-effect control and ±100 the full control effect; nearly all actives have a fitted effect of over 60% in size
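KB-V1 cells (P-gp-expressing MDR subline of KB-3-1) in phenol-red-free DMEM with 10% FBS were exposed to library compounds over a concentration series for 72 h at 37 degrees C. Viability read by CellTiter-Glo luminescence; concentration-effect curves fitted after normalization.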
KB-3-1 tox: KB-3-1 parental cell cytotoxicity. KB-3-1 viability, CellTiter-Glo ATP luminescence, 72 h. Potency, µM (top dose mostly 46.1 µM), most hits filed as cytotoxic. actives 1.4% (n = 400,000); further: potency means the concentration at half of the fitted maximal effect; on the % scale 0 is the no-effect control and ±100 the full control effect; nearly all actives have a fitted effect of over 60% in size
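Cytotoxicity measured as CellTiter-Glo luminescence after 72 h at 37 C. Compound titrations were pinned onto drug-naive KB-3-1 parental adenocarcinoma cells grown in DMEM with 10% FBS, and normalized data fitted to concentration-response curves.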
KCNH2 WT inh: blocks the wildtype human KCNH2 potassium channel; activity change, % at 1.84 µM; U2OS, BacMam KCNH2, thallium flux FluxOr; active compounds read low; actives 0.37% (n = 340,000); Q12809; AID 720551;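 active means maximum activity change below -70%; inconclusive means maximum activity change between -70% and -50%; inactive means maximum activity change above -50%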; further: on the % scale 0 is the no-effect control and ±100 the full control effect
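U2OS cells transduced with wild-type KCNH2 virus are loaded with FluxOr dye for 45 min, and thallium flux is measured in kinetic reads before and after stimulation buffer. Rate constants are normalized to DMSO controls.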
MCF10A rereplic: inducers of DNA re-replication in MCF 10A breast cells. actives 2.9% (n = 350,000). AID 624296. MCF 10A DNA re-replication, Hoechst nuclear intensity, 48 h. Potency, µM (highest dose often 46.1 µM), without a hit: at the highest dose activity, positive = re-replication, actives largely listed as activators; further: potency means the concentration at half of the fitted maximal effect; % of control where 0% means no effect; nearly all actives have a fitted effect of over 50% in size
KCNH2 3.1 inh: KCNH2 3.1 (human) potassium channel inhibition; activity change, % (tested at about 1.8 µM); actives 0.95% (n = 340,000); AID 720553; U2OS KCNH2 3.1, thallium flux FluxOr; active compounds read low;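 active means maximum activity change below -70%; inconclusive means maximum activity change from -70% to -50%; inactive means maximum activity change above -50%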;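 further: thallium influx rate constant from kinetic fluorescence after stimulation buffer; on the % scale 0 is the no-effect control and ±100 the full control effect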
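Normalized rate constant (relative to positive and negative DMSO controls) derived from a 2 min kinetic fluorescence read after stimulation; U2OS cells expressing the 3.1 isoform via virus at 1.77 x 10^8 /mL.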
SW480 rereplic: inducers of DNA re-replication in SW480 colon cancer cells; SW480 DNA re-replication, Hoechst DNA content imaging, 48 h; Potency, µM (series often up to 46.1 µM), for inactives: at the top dose re-replication activation, usual class: activators; actives 1.8% (n = 340,000); AID 624297; further: potency means the concentration at half of the fitted maximal effect; % of control where 0% means no effect; nearly all actives have a fitted effect of over 55% in size
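Quantitative HTS format with DMSO vehicle controls; 48 hr drug incubation at 37 C, then 40 min Hoechst staining and scanning imager measurement at 405 nm excitation.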
An asterisk follows results filed as active. Unless noted, the call rests on the fitted dose curve; in most records, active means well fitted curve in the direction sought with a large enough effect; inconclusive means small, poorly fitted or top-dose-only effect, or another doubt; inactive means no such curve, though single readings can be large; an effect the other way counts as inactive or inconclusive.

CSc1cccc(NC(=O)CNC(=O)c2ccc3c(c2)OCO3)c1 was read as KB-V1 cytotox inactive, KB-3-1 tox inactive, KCNH2 WT inh 9, MCF10A rereplic -2%, KCNH2 3.1 inh 1 and SW480 rereplic -5%.
Screening COc1cccc(-c2noc(COc3ccccc3Cl)n2)c1 returned KB-V1 cytotox inconclusive and KB-3-1 tox inactive.
Screening CCOC(=O)C1(C)CCCN(C(=O)c2ccc(F)cc2Cl)C1 (stereo unspecified) returned KB-V1 cytotox inactive and KB-3-1 tox inactive.
`CN(c1ccc(C(=O)Nc2ccc(Cl)cn2)cc1)S(=O)(=O)c1ccccc1` gave KB-V1 cytotox inconclusive, KB-3-1 tox inactive, KCNH2 WT inh -14, MCF10A rereplic 28%, KCNH2 3.1 inh -15 and SW480 rereplic 15%.
`COc1ccc(C(CNC(=O)c2ccc(S(=O)(=O)N3CCCC3)cc2)N(C)C)cc1OC` (stereo unspecified) gave KB-V1 cytotox inactive, KB-3-1 tox inactive, KCNH2 WT inh 7, MCF10A rereplic -4%, KCNH2 3.1 inh 0 and SW480 rereplic -13%.
For CCn1c(-c2cc3c(C(F)(F)F)nn(C)c3s2)n[nH]c1=S the results were KB-V1 cytotox 10µM*, KB-3-1 tox inconclusive, KCNH2 WT inh 1, MCF10A rereplic 11%, KCNH2 3.1 inh 8 and SW480 rereplic 0%.
CC(=O)N1c2ccc(C)cc2Sc2c1ccc1ccccc21 was read as KB-V1 cytotox inactive, KB-3-1 tox inactive, KCNH2 WT inh -3, MCF10A rereplic 21µM*, KCNH2 3.1 inh -17 and SW480 rereplic inconclusive.
O=C(Nc1cc(Cl)ccc1F)c1ccc(-n2cncn2)c([N+](=O)[O-])c1 was read as KB-V1 cytotox inactive, KB-3-1 tox inactive, KCNH2 WT inh 0, MCF10A rereplic -2%, KCNH2 3.1 inh -11 and SW480 rereplic 65%.
`COc1ccc(C)cc1S(=O)(=O)N(C)CC(=O)NCc1ccncc1` gave KB-V1 cytotox inactive, KB-3-1 tox inactive, KCNH2 WT inh 1, MCF10A rereplic 6%, KCNH2 3.1 inh -9 and SW480 rereplic 0%.
For CCOC(=O)c1cc2n(c1/N=C/N(C)C)-c1ccccc1C2=O the results were KB-V1 cytotox inactive, KB-3-1 tox inactive, KCNH2 WT inh -4, MCF10A rereplic 3%, KCNH2 3.1 inh 7 and SW480 rereplic -2%.
For O=C(COC(=O)c1ccccc1[N+](=O)[O-])NCCCc1ccccc1 the results were KB-V1 cytotox inactive, KB-3-1 tox inactive, KCNH2 WT inh 20, MCF10A rereplic 18µM*, KCNH2 3.1 inh 2 and SW480 rereplic -15%.
`CN(CC(=O)O)c1ccc(/C=C2\C=Cc3ccccc32)cc1` gave KB-V1 cytotox inactive and KB-3-1 tox inactive.
For COC(=O)c1ccccc1NC(=O)c1nc(-c2ccc(C)cc2)n2c1CCCCC2 the results were KB-V1 cytotox 15µM* and KB-3-1 tox inconclusive.
CCc1nnc(NC(=O)c2oc3cc(C)c(C)cc3c2C)s1 was read as KB-V1 cytotox inactive, KB-3-1 tox inconclusive, KCNH2 WT inh 5, MCF10A rereplic 5%, KCNH2 3.1 inh -7 and SW480 rereplic 0.52µM*.
`CCC(CC)C1C(C#N)=C(N)Oc2n[nH]c(C)c21` (stereo unspecified) gave KB-V1 cytotox inactive, KB-3-1 tox inactive, KCNH2 WT inh 0, MCF10A rereplic inconclusive, KCNH2 3.1 inh -21 and SW480 rereplic 21µM*.
Screening CC1=C/C(=N\OS(=O)(=O)c2ccccc2)C(C(C)C)=CC1=O returned KB-V1 cytotox inconclusive, KB-3-1 tox inconclusive, KCNH2 WT inh 11, MCF10A rereplic 4.1µM*, KCNH2 3.1 inh -2 and SW480 rereplic 3.7µM*.
`CCn1c2ccccc2c2cc(/C=N/NC(=O)c3ccc(O)cc3)ccc21` gave KB-V1 cytotox 21µM*, KB-3-1 tox inconclusive, KCNH2 WT inh -2, MCF10A rereplic inconclusive, KCNH2 3.1 inh -3 and SW480 rereplic inconclusive.
Screening Cc1nc2ccccc2n1/N=C/c1ccc([N+](=O)[O-])o1 returned KB-V1 cytotox inactive, KB-3-1 tox inactive, KCNH2 WT inh 15, MCF10A rereplic 2%, KCNH2 3.1 inh -7 and SW480 rereplic 6%.
Screening O=[N+]([O-])c1ccc(/C=N\N2CCN(Cc3ccccc3Cl)CC2)cc1 returned KB-V1 cytotox inactive, KB-3-1 tox inactive, KCNH2 WT inh 30 and KCNH2 3.1 inh -9.
Screening COc1ccc(-c2csc(C(C)(O)c3cccc(OC)c3)n2)cc1 (stereo unspecified) returned KB-V1 cytotox inconclusive and KB-3-1 tox inactive.
Screening c1ccc2nc3c(nc2c1)[nH]c1ccccc13 returned KB-V1 cytotox inactive, KB-3-1 tox inactive, KCNH2 WT inh -5, MCF10A rereplic 28%, KCNH2 3.1 inh 2 and SW480 rereplic 12%.
CN(C)CCNc1ccc(CO)c2oc3ccc(O)cc3c(=O)c12 was read as KB-V1 cytotox inactive, KB-3-1 tox 16µM*, KCNH2 WT inh 9, MCF10A rereplic 27%, KCNH2 3.1 inh 3 and SW480 rereplic inconclusive.
Screening CCn1c(=O)c2cc(C(=O)NCCc3ccc(OC)c(OC)c3)sc2c2ccccc21 returned KB-V1 cytotox inconclusive and KB-3-1 tox inactive.
Screening Cn1c(=O)c(C(=O)NCCO)c(O)c2ccccc21 returned KB-V1 cytotox inactive, KB-3-1 tox inconclusive, KCNH2 WT inh -3, MCF10A rereplic -3%, KCNH2 3.1 inh 7 and SW480 rereplic 2%.
For Cc1cccc(NC(=O)c2cccc3c2C(=O)c2ccccc2-3)c1 the results were KB-V1 cytotox 6.5µM*, KB-3-1 tox inactive, KCNH2 WT inh 3, MCF10A rereplic 22%, KCNH2 3.1 inh -3 and SW480 rereplic -1%.
Screening COc1ccc(N2C(=O)C(C)(C)C2c2c(O)ccc3ccccc23)cc1 (stereo unspecified) returned KB-V1 cytotox inactive, KB-3-1 tox inactive, KCNH2 WT inh 3, MCF10A rereplic inconclusive, KCNH2 3.1 inh -6 and SW480 rereplic inconclusive.
C=CCn1c(SCC#N)nc2c(c1=O)C(C)(C)Cc1ccccc1-2 was read as KB-V1 cytotox inconclusive, KB-3-1 tox inconclusive, KCNH2 WT inh 2, MCF10A rereplic inconclusive, KCNH2 3.1 inh -3 and SW480 rereplic -1%.
O=C(c1ccc(Cn2c(=O)[nH]c3ccccc3c2=O)cc1)N1CCN(c2ccc(Cl)cc2)CC1 was read as KB-V1 cytotox 21µM*, KB-3-1 tox inconclusive, KCNH2 WT inh 3, MCF10A rereplic 21%, KCNH2 3.1 inh -7 and SW480 rereplic 17%.

Assay outcomes from PubChem.
